Among all 340,000 compounds or so, about 1,400 (0.41%) were called active. About 4% were inconclusive and are not listed. Only a selection was taken, and actives are over-represented in it overall. Values without a mark were called inactive. The call rests on the fitted dose curve; cell line not stated here.

Here are results for 49 compounds from PubChem BioAssay AID624288 (National Center for Advancing Translational Sciences (NCATS), 2012).
On the % scale 0 is the no-effect control and ±100 the full control effect; potency means the concentration at half of the fitted maximal effect.

The nature of this test: qHTS for Antagonists of gsp, the Etiologic Mutation Responsible for Fibrous Dysplasia/McCune-Albright Syndrome: qHTS. Further: nearly all actives have a fitted effect of over 65% in size. The following applies: gsp-mutant cells, cAMP HTRF, 30 min; series mostly up to 76.9 µM; activity change, negative = inhibition: at the top concentration. The text has this: McCune-Albright syndrome (MAS) is a rare disease caused by somatic mutations in Gsgsp), a widely expressed protein central in signal transduction from G-coupled protein receptors (GPCRs). The disease symptoms are diverse, owing to the fact that the patients are mosaics with varying degrees of tissue involvement. Greater than 90% of the mutations in Gs in MAS occur at the R201 position and are equally divided between R201H and R201C. The R201 residue is central in the intrinsic GTPase activity of Gs and the H and C mutations lead to loss of, or impairment of, the GTPase activity. The intrinsic GTPase activity is necessary to terminate the interaction between Gs and adenylate cyclase, and to terminate the cAMP-mediated signaling of the given GPCR pathway. Thus, these activating mutations lead to ligand-independent activation of GPCR pathways. The tissue phenotype is determined by the role of Gs in the function of a given cell, and excess Gs/cAMP signaling in that cell. For example, pituitary somatotrophs overproduce growth hormone in a growth hormone releasing hormone-independent fashion, and gigantism/acromegaly ensues. Skeletal stem cells in the bone marrow behave as if they are under constant parathyroid hormone stimulation and fail to differentiate into osteoblasts and osteocytes, and proliferate as immature osteogenic cells and lead to the marrow fibrosis of fibrous dysplasia of bone. The goal of this project is to identify molecules with inhibitory activity at gsp mutations that will not only allow for in-depth study of the underlying molecular and cellular pathophysiology, but also serve as compounds from which drugs to treat FD/MAS can be developed NIH Chemical Genomics Center [NCGC] NIH Molecular Libraries Probe Centers Network [MLPCN] MLPCN Grant: IRP-FT-DE-2011-01 Assay Submitter (PI): Michael Collins, NIDCR
1.#Seed 2000 cells/well in 6 ul DMEM 10% FBS, 1% Pen/Strep, 0.5 mg/ml G418 2.#Incubate 16-24 hr at 37C, 5% CO2, 95% humidity 3.#Aspirate leaving 1 ul residual volume 4.#Dispense 5 ul/well DPBS + 1 mM CaCl2, 0.5 mM MgCl2, 0.05% BSA, 0.005% Tween 20 5.#Aspirate leaving 2 ul residual volume 6.#Dispense 23 nl/well compounds in DMSO 7.#Dispense 1 ul/well 300 uM Ro-20174 in DMEM 10% FBS 8.#Incubate 30 min at 37C, 5% CO2, 95% humidity 9.#Dispense 1.5 ul/well HTRF reagent: cAMP-d2 in lysis buffer 10.#Dispense 1.5 ul/well HTRF reagent: anti-cAMP antibody-K in lysis buffer 11.#Incubate 30 min at room temperature 12.#Detect HTRF signal using EnVision plate reader
On to `CC(=O)OC1CCC2C3CCC4=C(CC(F)C(=O)C4)C3CCC12C` (centres undefined), for which the “activity change, negative = inhibition” value was 5.21%.
Turning to `CCCc1ccc(-c2c(C)sc(NC(=O)c3ccnn3C)c2C#N)cc1`, the Potency is 20 µM (active).
Consider `CCCCN(C(=O)c1cccc(N2C(=O)c3ccccc3C2=O)c1)c1c(N)n(CCCC)c(=O)[nH]c1=O`, for which the “activity change, negative = inhibition” value is 5.59%.
Consider `OCC(O)C1OCOC(C(O)CO)C1O` (centres undefined), for which the “activity change, negative = inhibition” value was -2.27%.
Turning to `CC(=O)OCC1(O)CC23CCC4c5ccoc5CCC4(C)C2CCC1C3` (centres undefined), the “activity change, negative = inhibition” value was -6.12%.
On to `CC(=O)Nc1ccc(S(=O)(=O)N2CCN(CCCOc3cc(C)ccc3C)CC2)cc1`, for which the Potency is 31.6 µM (active).
Regarding `CS(=O)(=O)c1ccc2nc(NC(=O)C3C4C=CC(C4)C3C(=O)O)sc2c1` (centres undefined), the “activity change, negative = inhibition” value was -1.75%.
Still for that read-out and setting: for `Cc1cc(C(=O)Nc2c(C)nn(Cc3ccccc3)c2C)on1` the value was 7.49%.
For the compound `COc1cc(C(=O)N2CCN(S(=O)(=O)c3ccc(C(C)C)cc3)CC2)ccc1OCC(=O)N1CCOCC1`, the “activity change, negative = inhibition” value was -14.8%.
As for `O=C(O)c1ccc(NS(=O)(=O)c2ccc3c(c2)C(=O)c2cc(S(=O)(=O)Nc4ccc(C(=O)O)cc4)ccc2-3)cc1`, the “activity change, negative = inhibition” value is 0.663%.
As to `CSc1ncccc1C(=O)Nc1ccc2c(c1)OCO2`, the “activity change, negative = inhibition” value is -1.29%.
In the case of `Cc1ccc(/C=C2\SC(=S)N(CCC(=O)Nc3ccc(O)cc3)C2=O)cc1`, the “activity change, negative = inhibition” value was 4.75%.
`COC(=O)C1CC2=C(CC(C)(C)CC2=O)N(c2ccccc2)C1=O` (centres undefined): the “activity change, negative = inhibition” value is 9.37%.
Still for that read-out and setting: next, `COc1ccccc1NC(=O)N(O)C1(C#N)CCCCC1`: 10.5%.
On the same count and under the same terms, for `O=S(=O)(Nc1ccc2ccccc2c1)N1CCCCC1` the value was -8.9%.
With `Cc1cc(C)c2oc(C(=O)Nc3ccc(S(=O)(=O)Nc4nccc(C)n4)cc3)cc(=O)c2c1`, the “activity change, negative = inhibition” value was 0.826%.
Consider `Cc1nn(-c2ccccc2)c(C)c1NC(=O)COc1ccc(Cl)cc1Cl`, for which the Potency was 50.1 µM (active).
With `CCOC(=O)N1CCN(C(=O)c2ccc(CN(c3ccc(C)c(C)c3)S(C)(=O)=O)cc2)CC1`, the Potency is 22.4 µM (active).
For `Cc1ccc(CS(=O)(=O)c2ncc(Cl)c(C(=O)Nc3nnc(C)s3)n2)cc1`, the Potency was 31.6 µM (active).
`O=C(N/N=C/c1cccc(Br)c1)c1ccc(N2CCCC2=O)cc1`: the Potency is 31.6 µM (active).
Regarding `CC(=O)Nc1ccc(NC(=O)CSc2nnc(C3CC3)n2-c2ccccc2)cc1`, the “activity change, negative = inhibition” value is 18.3%.
Still for that read-out and setting: next, `Cn1c(=O)[nH]c2c(c(C(=O)O)nn2C)c1=O`: 12.5%.
Turning to `C(=N/Nc1cc(N2CCOCC2)nc(N2CCOCC2)n1)/c1ccccc1`, the “activity change, negative = inhibition” value was -27.6%.
Take `O=C(NN=CC=Cc1ccccc1)C(O)C(O)C(=O)NN=CC=Cc1ccccc1` (centres undefined): the “activity change, negative = inhibition” value was 8.92%.
Regarding `O=C(c1ccc(N2CCOCC2)c([N+](=O)[O-])c1)N1CCN(c2ccccc2F)CC1`, the “activity change, negative = inhibition” value is -2.65%.
For the compound `Cc1ccc(-c2csc(-c3c[nH]c4ccccc34)n2)cc1`, the “activity change, negative = inhibition” value is -14.8%.
As for `COc1ccc(CNC(=O)COC(=O)c2ccc(C)c(S(=O)(=O)N3CCOCC3)c2)cc1OC`, the “activity change, negative = inhibition” value was -4.89%.
On to `CC(=O)OCCC(C)C`, for which the “activity change, negative = inhibition” value was 9.48%.
With `CN(O)C(=S)c1ccccc1`, the “activity change, negative = inhibition” value is 9.75%.
Still for that read-out and setting: for `O=C1OC(Oc2ccc(Br)cc2)(c2ccccc2)c2ccccc21` (centres undefined) the value was -18%; for `O=c1c2ccccc2c(-c2ccccc2)nn1-c1ccccn1`, -1.84%; for `CC1CN(Cc2ccccc2)C(=S)NC1=O` (centres undefined), 11.6%.
In the case of `Cn1c2ccccc2c(=O)c2c(=O)n(Cc3ccco3)c(COc3ccccc3)nc21`, the “activity change, negative = inhibition” value was -3.84%.
As to `Cc1c[n+]([O-])ccc1[N+](=O)[O-]`, the “activity change, negative = inhibition” value is -4.07%.
As to `CS(=O)(=O)c1ccc2nc(NC(=O)c3ccc(Cl)nc3)sc2c1`, the Potency was 31.6 µM (active).
Regarding `Cc1nc(N)nc(Cl)c1CCC1OCCO1`, the “activity change, negative = inhibition” value was 9%.
For `O=C(COC(=O)c1ccc(O)cc1O)NC(=O)c1ccccc1`, the “activity change, negative = inhibition” value is -6.71%.
For `CSc1ncccc1C(=O)Nc1nc2ccc(F)cc2s1`, the Potency was 39.8 µM (active).
Regarding `Cc1ccc(OCCNC(=O)c2cccc(S(=O)(=O)N3CCN(Cc4ccccc4)CC3)c2)cc1`, the “activity change, negative = inhibition” value is -9.83%.
In the case of `CCc1ccc(C(=O)NNC(=O)C2CCN(c3ncnc4sc(C)c(C)c34)CC2)cc1`, the “activity change, negative = inhibition” value is -20%.
As to `CCOC(=O)c1ccccc1OC(=O)Oc1ccccc1C(=O)OCC`, the “activity change, negative = inhibition” value was -13%.
For the compound `O=C(O)c1ccccc1/C=N/Nc1ccc(S(=O)(=O)Nc2ccc(Cl)cc2)cc1[N+](=O)[O-]`, the “activity change, negative = inhibition” value is 4.56%.
In the case of `C=CCn1c(=O)n(C)c2c(=O)n(C)c(=O)n(C)c21`, the “activity change, negative = inhibition” value was 11%.
In the case of `CCN(C(=O)C1CCCN(c2nc(-c3ccc(OC)cc3)no2)C1)c1ccc(OC)cc1` (centres undefined), the Potency is 35.5 µM (active).
In the case of `COc1ccc(S(=O)(=O)N(C)C[C@@H]2Oc3ccc(NC(=O)Nc4c(C)noc4C)cc3C(=O)N([C@H](C)CO)C[C@@H]2C)cc1`, the Potency is 7.94 µM (active).
Consider `COc1ccc(CCNC(=O)COc2cc(C)cc3oc(=O)c(C)c(C)c23)cc1OC`, for which the “activity change, negative = inhibition” value is 4.24%.
For `COc1ccc(N)c(C)c1`, the “activity change, negative = inhibition” value was -4.59%.
On the same count and under the same terms, for `COc1cccc(C(=O)Nc2nnc(S(=O)(=O)N3CCOCC3)s2)c1` the value was -6.83%.
`CC(C)Cc1nnc(N)s1`: the “activity change, negative = inhibition” value was 5.9%.
